# Data published in PubChem BioAssay AID652065 (The Scripps Research Institute Molecular Screening Center, 2013).
# In all, about 4,300 compounds went through this assay and about 3,000 (70%) were called active.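 The calls were made as follows: active = inhibition above a per-plate cutoff, the mean inhibition of sample wells plus 3 SD (cut at about 35% in these data); inactive = the rest.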 So high a share suggests a set chosen from earlier hits. Only a sample is shown.
# Experiment: small molecules binding CAG repeat RNA – biochemical, fluorescence, confirmation (AID 652065);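 also: loss of TO-PRO-1 fluorescence as compound displaces dye from 1x1 AA loop RNA; 0% = DMSO only wells and 100% = 100 µM mitoxantrone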
# Conditions: r(CAG) RNA repeat, TO-PRO-1 dye displacement fluorescence; at 3 µM; hits give high values
row,SMILES,inhibition
1,O=C(O)c1ccc(NN=CC2=C(N3CCOCC3)/C(=C/c3ccccc3)CC2)cc1,70.3% (active)
2,COC(=O)c1sc(-c2ccc(C(C)(C)C)cc2)cc1NC(=O)/C=C/C(=O)O,80% (active)
3,O=C1CC(c2ccccc2)=NN1c1ccc([N+](=O)[O-])cc1,23.7% (inactive)
4,Cc1cc(N2C(=O)C(O)=C(C(=O)c3ccc(C)o3)C2c2ccc(OCc3ccccc3)cc2)no1 (stereo not drawn),64.8% (active)
5,COc1cccc(-c2coc3cc4oc(=O)c(CC(=O)O)c(C)c4cc23)c1,42.7% (active)
6,COc1cccc(/C=N/Nc2ccc(S(=O)(=O)Nc3ccccc3C(=O)O)cc2[N+](=O)[O-])c1O,93.9% (active)
7,CC1CCCCN1S(=O)(=O)c1ccc(C(=O)Nc2nnc(-c3cccs3)o2)cc1 (stereo not drawn),40.6% (active)
8,O=C(Nc1ccc(S(=O)(=O)Nc2nccs2)cc1)c1cc(-c2ccncc2)nc2ccccc12,65.2% (active)
9,CC(C)c1ccc(CC(=O)N2CCC2(C)C(=O)NS(=O)(=O)c2ccc(C(C)(C)C)cc2)cc1 (stereo not drawn),70.7% (active)
10,COc1cc(OC)c(S(=O)(=O)Nc2ccccc2C(=O)O)cc1S(=O)(=O)Nc1ccccc1C(=O)O,39.9% (active)
11,COC(=O)c1c(NC(=O)C2CC(C)=C(C)CC2C(=O)O)sc2c1CCCCC2 (stereo not drawn),66.4% (active)
12,Cc1ccc(C(=O)O)cc1-c1ccc(/C=C2\SC(=O)N(CC(=O)Nc3ccc4c(c3)OCO4)C2=O)o1,85.1% (active)
13,Cc1ccc(-n2c(SCC(=O)Nc3ccc(S(=O)(=O)Nc4nccs4)cc3)nnc2-c2cccnc2)cc1,58.8% (active)
14,Cc1ccc(SC(CC(=O)c2ccc(C(C)(C)C)cc2)C(=O)O)cc1 (stereo not drawn),44.7% (active)
15,Cc1ccc(NC(=S)NNC(=O)CSc2nnc(SCc3ccccc3Cl)s2)cc1,48.4% (active)
16,CCOc1cc(C(=O)Nc2ccc(S(=O)(=O)Nc3cnc4ccccc4n3)cc2)cc(OCC)c1OCC,66.4% (active)
17,O=C1/C(=C/c2ccc(F)cc2)SC(=S)N1NS(=O)(=O)c1ccccc1,53.6% (active)
18,CC(=O)Nc1ccc(-c2csc(NC(=O)Nc3ccccc3)n2)cc1,23.1% (inactive)
19,Cc1ccc(NC(=O)CC2S/C(=N/N=C3\CCCc4ccccc43)NC2=O)cc1 (stereo not drawn),54.7% (active)
20,Cc1ccc(C)c(Cn2nnc3c(=O)[nH]c(C(=O)Nc4ccc(F)cc4)nc32)c1,43.2% (active)
21,Cc1ccc(NC(=O)CSc2nc(CSc3ccc(C)cc3)cc(=O)[nH]2)cc1,53.5% (active)

row,SMILES,inhibition
1,CSc1nnc(NC(=O)c2nc(S(=O)(=O)Cc3ccc(C)cc3)ncc2Cl)s1,37.4% (active)
2,N#Cc1c(NC(=O)C2CC(Cl)=CCC2C(=O)O)sc2c1CCCCC2 (stereo not drawn),38% (active)
3,CCOc1ccc(-n2c(O)c(/C=N/Nc3nnc(C)c(=O)[nH]3)c3ccccc3c2=O)cc1,52.6% (active)
4,N#Cc1ccccc1CN1C(=O)S/C(=C/c2cccn2-c2cccc(C(=O)O)c2)C1=O,63.3% (active)
5,CCCCC[C@@H]1C=C(C(=O)O)[C@H](c2ccc(C#N)cc2)N1S(=O)(=O)c1ccc(C)cc1,55.7% (active)
6,N#Cc1c(-c2ccccc2)nc(SCc2ccc([N+](=O)[O-])cc2)[nH]c1=O,58.7% (active)
7,O=C(O)c1ccc(N/N=C/c2cn(-c3ccccc3)nc2-c2cccs2)cc1,61.1% (active)
8,Cc1ccc(CNC(=O)C2CCN(S(=O)(=O)c3ccc4nc5c(c(C(=O)O)c4c3)CC(C)CC5)CC2)cc1 (stereo not drawn),36.4% (active)
9,CCCCCCC(=O)Nc1nc(C)c(-c2csc(Nc3cc(Cl)ccc3OC)n2)s1,21.8% (inactive)
10,CC(=O)Nc1ccc(S(=O)(=O)N(CCc2ccccc2)CC(=O)N/N=C/c2ccc(C(=O)O)cc2)cc1,28.1% (inactive)
11,Cc1ccc(OCCC(=O)Nc2ccc(S(=O)(=O)Nc3nccs3)cc2)cc1,35% (active)
12,Cc1ccc(/C=C/C(=O)Nc2ccc([N+](=O)[O-])c(NC(=O)/C=C/c3ccc(C)o3)c2)o1,47.7% (active)
13,CCOc1cc(/C=C(\C#N)c2nc(-c3cccs3)c(NC(C)=O)s2)ccc1O,40.4% (active)
14,Cc1ccccc1-n1c(SCC(=O)Nc2cccc3ccccc23)nc(O)cc1=O,14.2% (inactive)
15,CCOc1cc(C)ccc1OCc1nnc(SCC(=O)Nc2cccc(C(=O)O)c2)n1-c1ccccc1,41.2% (active)
16,NC(c1ccccc1)c1csc(NC(=O)Nc2cccc(C(F)(F)F)c2)n1 (stereo not drawn),59.1% (active)
17,Cc1ccc2nc(N3C(=O)C(O)=C(C(=O)c4ccco4)C3c3cccc(O)c3)sc2c1 (stereo not drawn),73.8% (active)
18,COc1ccc(NS(=O)(=O)c2cc(NC(=O)CC(=O)c3ccc([N+](=O)[O-])cc3)ccc2C)cc1,44.4% (active)
19,Cc1ccc2cc(/C=N/Nc3ccc(C(=O)O)cc3)c(Cl)nc2c1,46.6% (active)
20,Cc1ccc(S(=O)(=O)Nc2nc3ccccc3s2)cc1[N+](=O)[O-],29.7% (inactive)
21,CC(=O)Nc1ccc(C(=O)Nc2nc(-c3cc(C)n(Cc4ccccc4)c3C)cs2)cc1,20.6% (inactive)

row,SMILES,inhibition
1,Cc1ccc(C(=O)Oc2coc(CSc3nnc(NC(=O)c4cccs4)s3)cc2=O)cc1C,60.6% (active)
2,O=C(Nc1nncs1)c1ccccc1NS(=O)(=O)c1cccs1,30.2% (inactive)
3,Cc1ccccc1-c1ccc2c(c1)O[C@@H](CN(C)Cc1ccc(C(=O)O)cc1)[C@@H](C)CN([C@H](C)CO)S2(=O)=O,58.3% (active)
4,NC(=O)c1c(Nc2nc3c(F)cccc3s2)sc2c1CCCC2,39.3% (active)
5,CCC(C)Cn1c(O)cc2nn(-c3nc4ccccc4s3)c(=O)c-2c1C (stereo not drawn),63.4% (active)
6,O=[N+]([O-])c1cc(Br)c(O)c(/C=N/Nc2nc3ccccc3s2)c1,94.7% (active)
7,COc1ccccc1C1C(C#N)=C(N)Oc2c1c(-c1ccccc1)nn2-c1ccccc1 (stereo not drawn),30% (inactive)
8,Cc1cc(F)ccc1S(=O)(=O)Nc1ncnc2scc(-c3ccc(F)cc3)c12,70.8% (active)
9,COc1cc(/C=C2/C(=O)NN(c3cccc(Cl)c3)C2=O)cc(Br)c1O,24.5% (inactive)
10,CC1(C(=O)NS(=O)(=O)c2ccccc2)CCN1C(=O)Cc1ccc(-c2ccccc2)cc1 (stereo not drawn),34.1% (inactive)
11,COc1cc2ccccc2cc1C(=O)Nc1ccc(S(=O)(=O)Nc2cc(C)on2)cc1,58.8% (active)
12,Cc1cccc(C)c1NC(=O)C(c1ccc(C(F)(F)F)cc1)n1c(=O)c(-c2ccco2)nc2ccccc21 (stereo not drawn),26.2% (inactive)
13,O=C(Cc1ccccc1)Nc1ccc(C(=O)Nc2ccccc2C(=O)O)cc1,50.5% (active)
14,O=C(Nc1ccc(S(=O)(=O)Nc2nccs2)cc1)c1cccc(S(=O)(=O)N2CCOCC2)c1,20.8% (inactive)
15,Cc1ccc([C@@H]2CC=C(C(=O)O)[C@H](c3cccc(Cl)c3)N2S(=O)(=O)c2ccc(C)cc2)cc1,80.4% (active)
16,Cc1ccc(Nc2nc(-c3ccc(O)cc3O)cs2)nc1,23.4% (inactive)
17,CCc1ccc(N2CC(C(=O)Nc3ccc(S(=O)(=O)Nc4nccs4)cc3)CC2=O)cc1 (stereo not drawn),42% (active)
18,Cc1cc(/C=C2/C(=N)N3C(=NC2=O)SN=C3S(C)(=O)=O)c(C)n1-c1ccccc1,81.7% (active)
19,CCn1c(SCC(=O)Nc2ccc(S(=O)(=O)Nc3onc(C)c3C)cc2)nnc1-c1ccccc1,22% (inactive)
20,CCOC(=O)c1ccccc1N1C(=O)C2Sc3[nH]c(=O)sc3C(/C=C/c3ccccc3)C2C1=O (stereo not drawn),46.1% (active)
21,Cc1nnc(NC(=O)Nc2ccc(Cl)c(Cl)c2)s1,24.5% (inactive)

row,SMILES,inhibition
1,CN(C(=O)COC(=O)c1cc(-c2ccco2)nc2ccccc12)C1CCS(=O)(=O)C1 (stereo not drawn),27.6% (inactive)
2,CC(=N\NC(=O)c1cc(Br)ccc1O)/C(=N/O)C(=O)Nc1ccccc1,12.1% (inactive)
3,Cc1sc(NC(=O)c2ccc3ncsc3c2)c(C(N)=O)c1C,18.1% (inactive)
4,Cc1ccc(NC(=O)Nc2nnc(-c3ccncc3)s2)cc1,25.5% (inactive)
5,COc1cc(C(=O)Nn2c(O)c(C3=c4ccccc4=NC3=O)sc2=S)ccc1O,14.6% (inactive)
6,CCSc1nsc(NC(=O)Nc2cccc(C(C)=O)c2)n1,26.3% (inactive)
7,COc1ccc2[nH]c3c(C)c4cc[n+](C)cc4c(C)c3c2c1,47.5% (active)
8,O=C(Nc1ccc2c(c1)CCC2)c1cccc(S(=O)(=O)Nc2ccccc2Cl)c1,40% (active)
9,COc1ccc(OCC(=O)Nc2nnc(-c3ccco3)s2)cc1,12.6% (inactive)
10,CC(=O)Nc1ccc(S(=O)(=O)Nc2nc(-c3ccc(C(C)(C)C)cc3)cs2)cc1,67.6% (active)
11,Cc1ccc(-c2nn(-c3ccccc3)cc2/C=C2\SC(=S)N(CCCCCC(=O)O)C2=O)o1,56% (active)
12,CCN(CC)C(=O)CSC(Nc1cccc(F)c1)=C(C#N)C#N,38.4% (active)
13,CCc1nnc(NS(=O)(=O)c2ccc(N=Cc3c(C)[nH]n(-c4ccc(C)cc4)c3=O)cc2)s1,69.2% (active)
14,O=C(N[C@@H](Cc1c[nH]c2ccccc12)C(=O)O)OCC1c2ccccc2-c2ccccc21,63.4% (active)
15,Cc1ccc(S(=O)(=O)N2[C@@H](c3cccc4ccccc34)C(C(=O)O)=C[C@H]2C(C)(C)C)cc1,50.3% (active)
16,CC(C)=CCCC1(C)C=Cc2c(ccc3c2[nH]c2cc(O)c(C)cc23)O1 (stereo not drawn),30.6% (inactive)
17,O=C(O)c1ccc(NC(=O)c2cn(-c3ccccc3)nc2-c2ccc(Cl)cc2)cc1,62.6% (active)
18,Cc1cc(NS(=O)(=O)c2ccc(NC(=O)CSc3nnc(SCc4ccc(F)cc4)s3)cc2)nc(C)n1,45% (active)
19,O=C(NC(=S)Nc1ccccc1C(=O)O)c1ccc(-c2ccc(Br)cc2)o1,82.7% (active)
20,CCc1ccc(OC(C)C(=O)Nc2ccc(S(=O)(=O)Nc3cc(C)on3)cc2)cc1 (stereo not drawn),26.1% (inactive)
